# Lassa entry inh: Lassa virus entry inhibition; Lassa virus pseudotype entry inhibition, cell reporter; Potency, µM (highest dose often 37.9 µM), inactives show top-dose activity change, negative = inhibition, most hits filed as inhibitors; 1.2% of 300,000 active; AID 540256; calls by dose curve; tested in HEK293 cells; note: potency is the fitted concentration of half-maximal effect; % is set by controls: 0 for no effect and ±100 for the full control effect; nearly all actives have a fitted effect of over 50% in size
# Shiga toxin inh: blocks Shiga toxin action in Vero cells | 9.2% of 290,000 active | Vero cells, Shiga toxin protein synthesis inhibition reporter | inhibition, % at 38.7 µM; in the data active = inhibition mostly above about 28%, no sharp cut-off; inactive = mostly below about 43%; note: 0% is about no effect
# Pf growth 48h: P. falciparum growth inhibition at 48 hours (one generation). P. falciparum luciferase growth in erythrocytes, 48 h. AID 504832. 5.9% of 310,000 active. Potency, µM (highest dose often 28.7 µM), inactives show at the highest dose activity change, negative = inhibition, most hits filed as inhibitors; note: potency is the fitted concentration of half-maximal effect; % is set by controls: 0 for no effect and ±100 for the full control effect
#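 Luciferase-expressing parasites in RBCs, 2% Hct / 0.1% parasitemia final; RPMI 1640 + 0.5% Albumax; 37 C, 5% CO2, one generation; luminescence read-out, lower signal = inhibition.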
# Pf growth 96h: inhibits malaria parasite growth, 96 h. P. falciparum luciferase reporter growth, 96 h. Potency, µM (doses to about 28.7 µM), for inactives: at the top dose activity change, negative = inhibition, hits mostly inhibitors. 6.9% of 320,000 active; note: potency is the fitted concentration of half-maximal effect; % is set by controls: 0 for no effect and ±100 for the full control effect
#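 Erythrocytes infected with luciferase-expressing P. falciparum were dispensed at 2% hematocrit and 0.05% parasitemia (final), then incubated with compounds 96 hours at 37 C in 5% CO2. Luminescence after detection reagent addition reported growth.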
# Marburg entry inh: Marburg virus entry inhibition; Marburg virus pseudotyped entry inhibition, cell reporter; 1.8% of 300,000 active; Potency, µM (titrated, usually from 37.8 µM), for inactives: top-dose activity change, negative = inhibition, most hits filed as inhibitors; calls by dose curve; tested in HEK293 cells; note: potency is the fitted concentration of half-maximal effect; % is set by controls: 0 for no effect and ±100 for the full control effect
# CHX counter: affects cycloheximide protein synthesis inhibition readout, counter-screen | max response, % | AID 2314 | cell reporter, cycloheximide protein synthesis inhibition counterscreen | 12% of 300,000 active; in the data active = max response mostly above about 13%, no sharp cut-off; inactive = mostly below about 14%; note: read at 38.3 µM for the half of the compounds with a filed dose; 0% is about no effect
# * marks the source's active call; other numbers are inactive results; u = inconclusive; x = no result shown; [ ] = remark or other dose. Shown are actives, neighbours in structure and some others; about 19% of the full set was active somewhere. Unless noted, calls come from the whole dose curve; as a rule, active = well fitted inhibition curve with a large enough effect; inconclusive = small, poorly fitted or top-dose-only effect, or another doubt; inactive = no such curve, though single readings can be large or run the other way.
SMILES,Lassa entry inh,Shiga toxin inh,Pf growth 48h,Pf growth 96h,Marburg entry inh,CHX counter
O=C(NCC1CCCO1)c1ccc(Cl)c(F)c1F (stereo unspecified),0%,17,20%,-20%[5.75 µM],3%,-2
O=C(C1CCN(S(=O)(=O)N2CCOCC2)CC1)N1CCN(c2ccccc2F)CC1,u,10,-4%,-4%,7%,5
CCCCCCCC(=O)Nc1cc(C(=O)NCCC)ccc1N1CCC2(CC1)CC(c1ccccc1)=NO2,x,-3,u,7.4µM*,x,1
O=C(OCC(=O)N1CCCc2ccccc21)c1ccccc1NCCO,-2%,x,u,7%,6%,x
Cc1cc(=O)c2cc3nc(-c4cccnc4)oc3c(Br)c2o1,x,42,u,10%,x,15*
CN(c1ccccc1)S(=O)(=O)c1cccc(NC(=O)c2ccncc2)c1,x,-3,-11%,u,x,-2
COC(=O)C1(C)NC(c2ccc(F)cc2)C2C(=O)N(c3ccc(C)cc3)C(=O)C21 (stereo unspecified),x,16,-1%,2.3µM*,x,-1
CCn1c(SCC(=O)Nc2ccc(OC)cc2OC)nc2nc3c(cc2c1=O)COC(C)(C)C3,u,15,u,8.3µM*,3%[46.1 µM],-3
CCCCNC(=O)COCc1cc(-c2ccc3c(c2)OCO3)on1,16%,47*,-2%[0.00184 µM],u,-9%[46.1 µM],12
COc1ccc(CNCC(O)(c2ccccc2)c2ccccc2)cc1,0%,5,0%,0%,u,15
FC(F)(F)c1nc(-c2ccncc2)ncc1-c1nnnn1-c1ccccc1,-7%,-14,u,u,-1%,1
CCOc1ccc(OCCOCCN2CCOCC2)cc1,4%,-5,x,26%,1%,-5
Cc1nc2ccc([N+](=O)[O-])cc2nc1C,26%[46.1 µM],-16,9%,28%,13%[46.1 µM],12
Cc1cc2ncn(S(=O)(=O)c3ccc(F)cc3)c2cc1C,x,2,-15%,u,x,-3
CC(=O)Nc1cccc(NC(=O)Nc2ccc(C(C)=O)cc2)c1,-3%,68,44%,x,6%,-1
CCN1/C(=C/C=C/C=C/C=C/c2sc3ccccc3[n+]2CC)Sc2ccccc21,x,-14,u,15%,x,-2
COc1ccc(NC(=S)N(Cc2cccnc2)Cc2cc3cc(OC)c(OC)cc3[nH]c2=O)cc1,-3%,4,u,-22%,u,5
Cc1nn(-c2ccccc2)c(Cl)c1/C=N/NC(=O)c1ccnn1C,x,107*,94%,97%,x,34*
CCOC(=O)c1c(NC(=S)Nc2ccccc2)sc2c1CCCCC2,-14%,9,4%,72%,-13%,-2
CCCCCCCC[n+]1c(C)n(-c2ccccc2)c2ccc(NC(C)=O)cc21,7.1µM*,-6,u,0%,u,1
NCC(O)COc1ccc2c(c1)OCO2 (stereo unspecified),9%,14,13%,3%,u,1
Cc1ccsc1C(=O)OCC(=O)N(Cc1ccccc1)C(C)C,14%[46.1 µM],x,x,x,1%[46.1 µM],x
CCOC(=O)c1[nH]c(COC(=O)c2ccccc2NC(=O)c2ccco2)c(C(=O)OCC)c1C,-10%,-18,12µM*,u,-1%,15
O=C(COc1ccc(/C=N/NS(=O)(=O)c2ccccc2)cc1)Nc1ccccc1,2%,60,45%,u,16%,21*
CC(=O)Nc1cccc2c1C(=O)N(c1ccc(C)cc1)C2=O,8%,35*,29%,19%,8%,15*
SMILES,Lassa entry inh,Shiga toxin inh,Pf growth 48h,Pf growth 96h,Marburg entry inh,CHX counter
COc1cccc(NC(=S)N(CCN(C)C)C(C)c2ccco2)c1 (stereo unspecified),10%,-2,-11%,u,u,15
CCOC(=O)N1CCN(CC(=O)Nc2nc3ccc(OC)cc3s2)CC1,x,45*,25%,u,x,25*
O=C(NC(=S)N1CCCc2ccccc21)c1ccccc1,2%,69*,3%,u,16%,25*
Cc1cc(SCC(=O)c2cccs2)nc2ccccc12,4%,73*,27%,-7%,11%,42*
Nc1cc(N)nc(SCC(=O)N2CCN(C(=O)c3ccco3)CC2)n1,4%,-3,x,-16%,-3%,0
Cc1cccc(-c2nc(=S)c3c(o2)CCCC3)c1,-24%,129*,232%,x,10%,48*
